Laboratory results taken from ChEMBL document CHEMBL1157539, “Thousands of chemical starting points for antimalarial lead identification” (Nature, 2010).

Columns and labels:
Format in all cases: functional
Plasmodium falciparum [1] = test: GSK_TCMDC: Inhibition of Plasmodium falciparum 3D7 in whole red blood cells, using parasite LDH activity as an index of growth. Test compounds present at 2uM
Plasmodium falciparum [2] = test: GSK_TCMDC: Inhibition of Plasmodium falciparum Dd2 in whole red blood cells, using parasite LDH activity as an index of growth. Test compounds present at 2uM
HepG2 = test: GSK_TCMDC: Percent inhibition of human HepG2 cell line. Test compounds present at 10uM.

Row | SMILES | Inhibition (Plasmodium falciparum [1]) | Inhibition (Plasmodium falciparum [2]) | Inhibition (HepG2)
1 | COCCNCc1ncsc1-c1ccc2c(Nc3ccc(Oc4ccccc4)cc3)ccnc2c1 | 91% | 93% | 34%
2 | O=C(Nc1ccc(Cn2ncc(N3CCCNCC3)c(Cl)c2=O)cc1)Nc1ccc(C(F)(F)F)cc1.O=C(O)C(F)(F)F | 90% | 58% | 12%
3 | COc1ccc(CNCc2ccc(-c3cccc(-c4nc5cccc(C)c5[nH]4)c3)cc2)cc1.O=C(O)C(F)(F)F | 100% | 100% | 69%
4 | CN1CCN(CCCN(Cc2cccc(-c3ccc(CNCc4ccc5c(c4)OCO5)cc3)c2)C(=O)CCC2CCCC2)CC1.O=C(O)C(F)(F)F | 98% | 84% | 91%
5 | O=C(/C=C/c1ccc(Cl)c(Cl)c1)NCCCCN1CCCN(C(=O)Nc2ccc(F)c(Cl)c2)CC1 | 87% | 2% | 69%
6 | O=S(=O)(c1cccc2cccnc12)N1CCN(C2CCCCC2)CC1 | 96% | 10% | 15%
7 | COc1ccc(CNC2Cc3ccccc3C2)cc1-c1ccc(S(=O)(=O)NCc2cccnc2)s1.O=C(O)C(F)(F)F | 91% | 18% | 49%
8 | COc1cc(NC(=O)c2sc(-c3ccc(Cl)cc3)cc2NC(=O)c2ccncc2)ccc1OCCN1CCCC1 | 100% | 100% | 100%
9 | c1cc(Cc2ccc(Nc3c4ccccc4nc4ccccc34)cc2)cc(Nc2c3ccccc3nc3ccccc23)c1 | 100% | 100% | 91%
10 | Cl.c1cc2c3c(cccc3c1)NC(CCCCCCCCC1=Nc3cccc4cccc(c34)N1)=N2 | 93% | 6% | 14%
